PubChem BioAssay (NCATS)
Records with an inconclusive call do not appear. Calls of active or inactive are those of the source. Unless noted, the call rests on the fitted dose curve; in most records, active means well fitted curve in the direction sought with a large enough effect; inconclusive means small, poorly fitted or top-dose-only effect, or another doubt; inactive means no such curve, though single readings can be large; an effect the other way counts as inactive or inconclusive.

Assays:
[1] = Cytometric Cell-Based qHTS for Inhibitors of the mTORC1 Signaling Pathway in MEF (Tsc2-/-, p53-/-) Cells (AID 2660);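 further: Tsc2 and p53 null MEFs carrying empty vector with compound for 24 h; percent of cells above a phospho-rpS6 to PI ratio cutoff in each well; series mostly up to about 38 µM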
Procedure, shortened: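 Cells are plated, treated with compound for 24 hrs at 37 degree Celsius, then fixed, blocked and immunostained for phospho-rpS6 Ser235/236. Propidium iodide counterstain follows. Per-well % positive cells is derived from the PI-normalized phospho-S6 signal.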

[2] = High Content Imaging Cell-Based qHTS for Inhibitors of the mTORC1 Signaling Pathway in MEF (Tsc2-/-, p53-/-) Cells (AID 2666);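 further: percent of cells scored positive for phospho-rpS6 Ser235/236 immunostaining by imaging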
Procedure, shortened: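 Cells were plated, dosed with compound after 24 hrs, and incubated another 24 hrs at 37 degree Celsius. Fixed cells were immunostained for phospho-rpS6 Ser235/236 and counterstained, and the normalized signal was scored as % active cells against rapamycin and DMSO controls.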

[3] = High Content Imaging Cell-Based qHTS for Inhibitors of the mTORC1 Signaling Pathway in MEF Cells (AID 2667);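 further: Tsc2-/- p53-/- MEFs stably re-expressing wild-type Tsc2 exposed 24 h; series mostly up to about 38 µM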
Procedure, shortened: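 Immunofluorescence for rpS6 phosphorylation in MEFs of Tsc2-/-, p53-/- background rescued with WT Tsc2. Compound exposure lasted 24 hrs. Inhibition was scored against rapamycin-treated control wells.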

[4] = Cytometry Cell-Based qHTS for Inhibitors of the mTORC1 Signaling Pathway in MEF cells (AID 2668);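 further: Tsc2-/- p53-/- mouse embryonic fibroblasts stably re-expressing wild-type Tsc2; percent cells positive for phospho-rpS6 Ser235/236 relative to propidium iodide stain; series mostly up to about 38 µM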
Procedure, shortened: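 Tsc2-/-, p53-/- MEFs re-expressing WT Tsc2; cpd 24 hrs, 37 degree Celsius; PFA fix, Alexa-488 p-rpS6 (Ser235/236) Ab 2 hrs RT, PI counterstain; Acumen 488nm scan; p-S6/PI ratio → % positive cells; PI count = viability.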

[5] = Validation screen for small molecules that induce DNA re-replication in MCF 10A normal breast cells (AID 463097); further: nearly all actives have a fitted effect of over 60% in size
Procedure, shortened: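 Image-based qHTS: normal breast cells are incubated with compound for 48 hr, stained with Hoechst, and scanned for total nuclear fluorescence. Compounds raising the fraction of nuclei with elevated DNA content count as re-replication inducers.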

[6] = target: Ubiquitin carboxyl-terminal hydrolase 2 (Homo sapiens) (UniProt O75604); test: qHTS Validation Assay for Inhibitors of Ubiquitin-specific Protease USP2a Using CHOP2 as the Reporter (AID 463106)
Procedure, shortened: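 10nM USP2 core + cpd, 30min RT; add 25nM Ub-CHOP2/25nM substrate; 60min RT; FI 485/531nm. Buffer Tris pH 8.0, CaCl2, BME, CHAPS. Norm. to NEM = 100% inhibition; time-zero read flags fluorescent artifacts.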

[7] = target: DNA polymerase III PolC-type (Bacillus subtilis (strain 168)) (UniProt P13267); test: qHTS Validation Assay for the Inhibitors of DNA Replication in Gram-Positive Bacteria (AID 485295);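 further: reconstituted holoenzyme with PolC plus beta clamp SSB and primase; PicoGreen fluorescence of double-stranded DNA made on primed circular M13 template; series mostly up to about 57 µM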
Procedure, shortened: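 First, compound is mixed with the reconstituted replication complex and held at room temperature. Next, circular single-stranded M13Gori with nucleotides starts synthesis. Finally, PicoGreen in EDTA halts the reaction and stains double-stranded product for fluorescence reading.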

[8] = target: Tumor susceptibility gene 101 protein (Homo sapiens) (UniProt Q99816); test: qHTS Validation Assay for Iinhibitors of HIV-1 Budding by Blocking the Interaction of PTAP/TSG101 (AID 485342; calls by dose curve)
Procedure, shortened: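 Binding of a FITC-tagged PTAP-motif peptide (50 nM) to the Tsg101 binding domain (10 uM) is monitored by fluorescence polarization. Compounds are pin-delivered before peptide addition, and incubation runs 20 min at room temperature.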

[9] = qHTS Validation Assay to Find Inhibitors of Chronic Active B-Cell Receptor Signaling (AID 485345; active means well fitted curve in the direction sought with a large enough effect in the main read-out, with a control signal flat, not every such curve was filed as active)
Procedure, shortened: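 Read-out: ratio of filter-corrected green (IkappaBalpha fusion) to red (native) luciferase signal in doxycycline-induced TMD8 cells after 4 h at 37C. Titration spanned 46 uM–3 nM; Data were normalised to basal cells and 10 uM MG-132 wells.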

[10] = target: Beta-2 adrenergic receptor (Homo sapiens) (UniProt P07550); test: qHTS validation assay of beta-arrestin-biased ligands of beta2-adrenergic receptor (AID 485366)
Procedure, shortened: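 Values derive from curve-fitted %Activity of a luminescent beta-arrestin recruitment reporter; compounds tested up to 46 microM on Tango cells for 18 hr at 37 degrees C, 5% CO2.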

[11] = Quantitative high throughput screen for delayed death inhibitors of the malarial parasite plastid, 96 hour incubation (AID 488745);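 further: luciferase-expressing P. falciparum in erythrocytes at 2% hematocrit and 0.1% parasitemia; series mostly up to about 29 µM; nearly all actives have a fitted effect of over 70% in size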
Procedure, shortened: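 Growth of reporter-bearing P. falciparum in red cells is measured after 96 h with compound, covering two erythrocytic cycles. Luminescence from the integrated luciferase serves as the growth signal.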

[12] = Quantitative high throughput screen for delayed death inhibitors of the malarial parasite plastid, 48 hour incubation (AID 488752); further: nearly all actives have a fitted effect of over 65% in size
Procedure, shortened: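 One parasite generation (48 h, 37 C, 5% CO2) of luciferase-reporter P. falciparum in erythrocytes is run with test compound; decreased luminescence indicates inhibited growth.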

[13] = target: Thioredoxin reductase 1, cytoplasmic (Rattus norvegicus) (UniProt O89049); test: qHTS Assay for Substrates of Mammalian Selenoprotein Thioredoxin Reductase 1 (TrxR1) (AID 488772);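 further: NADPH fluorescence in the first read after selenite addition and not the 8 min delta; series mostly up to about 57 µM; a drop in NADPH fluorescence below the no-compound background marks a TrxR1 substrate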
Procedure, shortened: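 Quantitative HTS in Tris-HCl buffer at pH 7.5 with EDTA and Tween-20, using rat TrxR1, 400 uM NADPH and 400 uM selenite (final). A fall in initial NADPH fluorescence relative to background marked substrate behaviour.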

[14] = target: Thioredoxin reductase 1, cytoplasmic (Rattus norvegicus) (UniProt O89049); test: qHTS Assay for Inhibitors of Mammalian Selenoprotein Thioredoxin Reductase 1 (TrxR1) (AID 488773); details: Potency: inhibition;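 further: drop in NADPH fluorescence over an 8 min run after selenite addition; series mostly up to about 57 µM; nearly all actives have a fitted effect of over 40% in size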
Procedure, shortened: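 Steps: enzyme (90 nM) plus NADPH (400 uM final), 5 min at ~22 deg C; compound added, 15 min; selenite (400 uM final) added; fluorescence followed for 8 min. Concentration-response curves derived from the normalized delta values.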

[15] = target: Flap endonuclease 1 (Homo sapiens) (UniProt P39748); test: qHTS Validation Assay for the Inhibitors of Human Flap endonuclease 1 (FEN1) (AID 488816)
Procedure, shortened: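 Readings taken at 0 and 15 min after starting the reaction with 50 nM (final) substrate supplied the signal. Compounds had first sat with 10 nM FEN1 reagent for 15 min at room temperature. Values come from Hill-equation concentration-response fits.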

[16] = target: M-phase phosphoprotein 8 (Homo sapiens) (UniProt Q99549); test: qHTS Validation Assay for Inhibitors for MPP8 Chromodomain Interactions with Methylated Histone Tails (AID 488949);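 further: 50 nM MPP8 with 50 nM peptide preformed then compounds added for 30 min; AlphaScreen signal from MPP8 chromodomain bound to biotinylated H3K9me3 peptide; top concentration of the series differs between compounds; nearly all actives have a fitted effect of over 55% in size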
Procedure, shortened: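 50 nM MPP8 + 50 nM b-H3K9me3 peptide, PBS pH 7.4/0.01% Tween-20, 30 min RT; + cpd 30 min RT; + AlphaScreen donor/Ni-chelate acceptor beads 10 ug/mL final, 30 min dark; luminescence read.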

[17] = target: Chromobox protein homolog 1 (Homo sapiens) (UniProt P83916); test: qHTS Validation Assay for Inhibitors of HP1-beta Chromodomain Interactions with Methylated Histone Tails (AID 488953);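 further: loss of AlphaScreen luminescence from HP1-beta binding biotinylated H3K9me3 peptide; series mostly up to about 110 µM; nearly all actives have a fitted effect of over 50% in size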
Procedure, shortened: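 Measured as loss of AlphaScreen luminescence from streptavidin donor and nickel acceptor beads (10 ug/mL final) bridging HP1-beta and biotin-H3(1-18)K9me3, each 50 nM. Compounds met the preassembled complex for 30 min at RT.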

[18] = target: Methanococcus maripaludis chaperonin (MmCpn) (UniProt Q6LX38); test: High-Throughput Screening for Modulators of Cytosolic Chaperonin Activity: MmCpn Primary Screen (AID 488978);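 further: 50 nM MmCpn enzyme hydrolysing 30 µM ATP at 37 °C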
Procedure, shortened: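 Steps: chaperonin 50 nM final; add compound, 5 min RT; start with ATP, 30 uM final; hold 10 min at 37C; add ADP Transcreener HTRF reagent, 5 min; read ex 320, em 590 and 665 nm.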

[19] = target: ATP-dependent 6-phosphofructokinase (Trypanosoma brucei brucei) (UniProt O15648); test: qHTS Validation Assay to Find Inhibitors of T. brucei phosphofructokinase (AID 485368)
Procedure, shortened: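 Enzyme reaction in triethanolamine buffer pH 8.0 with 5 mM MgCl2, 0.01% Tween20 and 0.1% BSA; PFK 1.25 nM, F6P 0.5 mM, ATP 0.1 mM, 45 min RT. ADP quantified by ADP-Glo.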

Measured: Potency

Tumor susceptibility gene 101 protein (Homo sapiens), sequence (Q99816 whole entry, looked up, the tested form may be a part): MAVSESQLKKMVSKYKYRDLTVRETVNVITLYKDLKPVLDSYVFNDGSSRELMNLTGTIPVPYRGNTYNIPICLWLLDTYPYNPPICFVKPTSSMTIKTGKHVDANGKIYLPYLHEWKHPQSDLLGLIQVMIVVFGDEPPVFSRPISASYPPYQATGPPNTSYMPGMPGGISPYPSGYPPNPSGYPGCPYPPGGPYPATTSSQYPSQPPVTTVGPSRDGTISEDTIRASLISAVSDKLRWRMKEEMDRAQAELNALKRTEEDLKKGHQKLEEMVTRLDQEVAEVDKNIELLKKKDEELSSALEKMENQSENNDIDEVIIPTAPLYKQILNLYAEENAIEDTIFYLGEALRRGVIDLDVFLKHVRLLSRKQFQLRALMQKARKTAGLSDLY
Flap endonuclease 1 (Homo sapiens), sequence (P39748 whole entry, looked up): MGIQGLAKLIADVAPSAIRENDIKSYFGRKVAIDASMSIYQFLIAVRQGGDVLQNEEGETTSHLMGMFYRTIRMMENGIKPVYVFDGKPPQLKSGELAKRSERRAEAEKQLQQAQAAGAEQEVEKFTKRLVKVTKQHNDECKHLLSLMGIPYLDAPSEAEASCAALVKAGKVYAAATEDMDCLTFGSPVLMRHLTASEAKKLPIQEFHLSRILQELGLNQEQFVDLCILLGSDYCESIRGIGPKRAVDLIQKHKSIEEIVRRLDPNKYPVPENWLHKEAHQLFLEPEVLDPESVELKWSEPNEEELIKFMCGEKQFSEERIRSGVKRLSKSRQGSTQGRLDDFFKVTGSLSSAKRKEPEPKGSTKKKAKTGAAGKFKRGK
Methanococcus maripaludis chaperonin (MmCpn), sequence (Q6LX38 1-543): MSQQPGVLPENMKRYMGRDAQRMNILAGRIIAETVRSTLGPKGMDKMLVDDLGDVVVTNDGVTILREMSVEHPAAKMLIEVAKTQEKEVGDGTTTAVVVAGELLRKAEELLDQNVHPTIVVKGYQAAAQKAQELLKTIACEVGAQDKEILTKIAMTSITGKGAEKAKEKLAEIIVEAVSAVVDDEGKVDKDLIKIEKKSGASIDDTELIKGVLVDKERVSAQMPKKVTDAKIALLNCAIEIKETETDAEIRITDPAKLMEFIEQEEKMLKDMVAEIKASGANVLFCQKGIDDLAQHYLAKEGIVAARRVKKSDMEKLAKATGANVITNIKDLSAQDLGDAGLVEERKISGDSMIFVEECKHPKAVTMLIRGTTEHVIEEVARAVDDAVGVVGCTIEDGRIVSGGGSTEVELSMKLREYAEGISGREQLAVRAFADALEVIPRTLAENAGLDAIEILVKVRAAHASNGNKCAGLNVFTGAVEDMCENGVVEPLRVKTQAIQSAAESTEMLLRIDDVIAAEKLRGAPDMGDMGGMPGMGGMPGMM
DNA polymerase III PolC-type (Bacillus subtilis (strain 168)), sequence (P13267 whole entry, looked up): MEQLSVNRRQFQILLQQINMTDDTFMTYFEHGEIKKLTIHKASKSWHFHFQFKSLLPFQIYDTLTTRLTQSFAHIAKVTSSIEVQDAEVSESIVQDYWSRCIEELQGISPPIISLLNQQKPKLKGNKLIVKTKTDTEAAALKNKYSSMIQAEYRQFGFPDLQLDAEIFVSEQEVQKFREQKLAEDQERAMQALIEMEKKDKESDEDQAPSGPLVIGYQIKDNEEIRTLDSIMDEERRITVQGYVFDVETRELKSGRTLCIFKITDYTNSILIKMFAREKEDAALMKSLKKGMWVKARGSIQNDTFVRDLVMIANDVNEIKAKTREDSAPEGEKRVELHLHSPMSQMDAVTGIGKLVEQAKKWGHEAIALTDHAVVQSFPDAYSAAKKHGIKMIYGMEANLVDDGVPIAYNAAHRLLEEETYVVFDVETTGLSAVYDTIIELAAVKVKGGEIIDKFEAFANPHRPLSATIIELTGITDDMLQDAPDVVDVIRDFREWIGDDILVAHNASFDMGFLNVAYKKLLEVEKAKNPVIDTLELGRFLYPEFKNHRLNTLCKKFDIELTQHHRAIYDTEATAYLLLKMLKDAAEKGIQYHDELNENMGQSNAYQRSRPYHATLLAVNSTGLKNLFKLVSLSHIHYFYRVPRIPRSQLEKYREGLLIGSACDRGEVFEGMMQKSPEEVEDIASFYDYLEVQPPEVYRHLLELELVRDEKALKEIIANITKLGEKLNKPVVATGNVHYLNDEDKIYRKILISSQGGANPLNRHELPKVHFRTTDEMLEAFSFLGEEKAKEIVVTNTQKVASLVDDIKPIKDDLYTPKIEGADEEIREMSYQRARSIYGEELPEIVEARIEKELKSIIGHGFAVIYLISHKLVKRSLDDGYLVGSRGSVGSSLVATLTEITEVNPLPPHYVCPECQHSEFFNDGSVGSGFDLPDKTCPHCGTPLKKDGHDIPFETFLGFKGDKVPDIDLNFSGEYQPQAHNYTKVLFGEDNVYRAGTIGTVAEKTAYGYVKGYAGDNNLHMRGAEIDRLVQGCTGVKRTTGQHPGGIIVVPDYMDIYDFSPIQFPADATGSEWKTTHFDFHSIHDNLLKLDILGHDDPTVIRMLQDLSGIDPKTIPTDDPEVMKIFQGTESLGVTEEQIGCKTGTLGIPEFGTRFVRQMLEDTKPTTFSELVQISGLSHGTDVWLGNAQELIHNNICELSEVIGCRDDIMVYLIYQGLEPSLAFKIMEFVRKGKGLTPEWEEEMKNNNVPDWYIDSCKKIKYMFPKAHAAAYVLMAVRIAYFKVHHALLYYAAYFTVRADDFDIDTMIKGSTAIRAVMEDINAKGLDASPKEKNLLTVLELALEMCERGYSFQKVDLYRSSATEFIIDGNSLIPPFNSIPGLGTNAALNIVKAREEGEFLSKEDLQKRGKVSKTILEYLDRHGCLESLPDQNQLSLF
Chromobox protein homolog 1 (Homo sapiens), sequence (P83916 whole entry, looked up): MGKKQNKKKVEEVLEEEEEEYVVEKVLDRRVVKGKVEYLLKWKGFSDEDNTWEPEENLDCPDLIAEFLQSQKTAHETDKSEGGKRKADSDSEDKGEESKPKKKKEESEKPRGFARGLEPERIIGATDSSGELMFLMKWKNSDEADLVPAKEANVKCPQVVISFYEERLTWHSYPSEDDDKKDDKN
Ubiquitin carboxyl-terminal hydrolase 2 (Homo sapiens), sequence (O75604 whole entry, looked up): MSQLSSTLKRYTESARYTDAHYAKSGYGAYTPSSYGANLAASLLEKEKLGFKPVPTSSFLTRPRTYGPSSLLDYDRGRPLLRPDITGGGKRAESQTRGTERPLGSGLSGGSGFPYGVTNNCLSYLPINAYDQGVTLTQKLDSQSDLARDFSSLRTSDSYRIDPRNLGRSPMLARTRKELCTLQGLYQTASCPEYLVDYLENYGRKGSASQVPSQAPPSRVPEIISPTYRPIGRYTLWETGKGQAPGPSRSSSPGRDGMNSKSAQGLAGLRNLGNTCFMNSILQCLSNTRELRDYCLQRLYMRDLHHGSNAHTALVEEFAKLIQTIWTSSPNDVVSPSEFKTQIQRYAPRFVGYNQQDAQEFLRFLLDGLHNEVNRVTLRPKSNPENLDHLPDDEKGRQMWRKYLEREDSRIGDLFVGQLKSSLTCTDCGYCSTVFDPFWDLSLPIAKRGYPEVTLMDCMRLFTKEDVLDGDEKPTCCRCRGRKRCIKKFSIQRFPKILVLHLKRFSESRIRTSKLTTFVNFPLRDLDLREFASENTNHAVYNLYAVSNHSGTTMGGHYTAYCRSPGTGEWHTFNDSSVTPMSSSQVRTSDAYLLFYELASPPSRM
M-phase phosphoprotein 8 (Homo sapiens), sequence (Q99549 whole entry, looked up): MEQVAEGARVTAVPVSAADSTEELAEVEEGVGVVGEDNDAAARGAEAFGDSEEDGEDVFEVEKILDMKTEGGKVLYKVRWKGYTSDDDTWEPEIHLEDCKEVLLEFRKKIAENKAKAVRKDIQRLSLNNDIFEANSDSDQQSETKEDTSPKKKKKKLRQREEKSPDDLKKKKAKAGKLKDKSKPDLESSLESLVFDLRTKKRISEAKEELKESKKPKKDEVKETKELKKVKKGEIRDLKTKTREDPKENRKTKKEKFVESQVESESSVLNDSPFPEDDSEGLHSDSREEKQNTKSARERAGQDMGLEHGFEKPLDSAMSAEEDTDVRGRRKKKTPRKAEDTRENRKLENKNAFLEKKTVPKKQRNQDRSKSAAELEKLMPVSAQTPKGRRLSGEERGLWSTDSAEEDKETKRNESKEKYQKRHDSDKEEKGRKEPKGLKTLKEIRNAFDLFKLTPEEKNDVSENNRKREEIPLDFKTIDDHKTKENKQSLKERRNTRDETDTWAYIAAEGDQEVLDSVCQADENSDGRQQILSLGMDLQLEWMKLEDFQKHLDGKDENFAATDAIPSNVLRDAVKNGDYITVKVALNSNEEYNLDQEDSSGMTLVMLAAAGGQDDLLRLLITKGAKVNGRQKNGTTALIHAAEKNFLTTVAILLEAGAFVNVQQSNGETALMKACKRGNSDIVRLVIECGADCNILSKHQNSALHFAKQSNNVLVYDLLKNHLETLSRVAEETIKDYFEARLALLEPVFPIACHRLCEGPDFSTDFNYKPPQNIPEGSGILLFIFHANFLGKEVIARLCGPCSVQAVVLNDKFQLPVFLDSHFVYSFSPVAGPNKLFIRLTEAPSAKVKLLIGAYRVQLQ
Thioredoxin reductase 1, cytoplasmic (Rattus norvegicus), sequence (O89049 whole entry, looked up): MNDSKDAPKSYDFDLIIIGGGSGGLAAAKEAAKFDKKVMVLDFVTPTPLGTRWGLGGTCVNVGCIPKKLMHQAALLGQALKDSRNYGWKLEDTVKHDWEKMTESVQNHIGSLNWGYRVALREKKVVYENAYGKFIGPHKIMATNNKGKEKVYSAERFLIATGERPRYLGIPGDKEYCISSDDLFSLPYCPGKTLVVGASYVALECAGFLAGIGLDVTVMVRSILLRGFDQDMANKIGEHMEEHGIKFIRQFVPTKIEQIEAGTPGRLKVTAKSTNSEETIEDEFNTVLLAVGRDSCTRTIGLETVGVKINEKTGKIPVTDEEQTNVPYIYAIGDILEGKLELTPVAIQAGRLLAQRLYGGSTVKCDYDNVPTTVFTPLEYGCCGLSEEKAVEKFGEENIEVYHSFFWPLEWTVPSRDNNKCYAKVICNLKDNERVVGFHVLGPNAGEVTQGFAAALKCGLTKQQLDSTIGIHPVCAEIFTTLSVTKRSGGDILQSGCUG

O=C(O)C1CCCNC1 (centres undefined)
not listed: [19]
inactive: all other assays above

c1ccc2nc(C3=NCCN3)ccc2c1
not listed: [15] | [19]
inactive: all other assays above

COc1ccc(-c2ccc(N)[n+](CCCC(=O)O)n2)cc1
not listed: [11] | [13]
inactive: all other assays above

CCN(CC)CCOC(=O)c1cc(Cl)c(N)cc1OC
not listed: [19]
inactive: all other assays above

N[C@H]1CONC1=O
not listed: [10] | [13]
inactive: all other assays above

CCCCS(=N)(=O)CC[C@H](N)C(=O)O (some centres undefined)
not listed: [12] | [19]
inactive: all other assays above
